# Most compounds without a hit are left out; they make up all but 32% or so of the library.
# PostGolgi ctrl = growth inhibition of yeast control strain, primary screen, counter-screen for post-Golgi transport modulator project; efflux-deficient yeast background strain, growth absorbance A615, 16 h; AID 738, 2007; inhibition, % at 10 µM; actives 5% (n = 98,000)
# CYP2C19 activ = human CYP2C19 activators, primary screen, biochemical, luminescence; AID 1025, 2008; 96,000 tested, under 10 active; recombinant CYP2C19, luciferin-H EGE luminescence; active compounds read high; 0 = fully inhibited enzyme, 1 = untreated enzyme; Cytochrome P450 2C19 (Homo sapiens), P33261; activation factor at 5 µM;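 active means activation factor of at least 2 at 5 µM in the primary screen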;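 further: 0 = wells with 2.5 mM tranylcypromine and 1 = vehicle-only wells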
# CYP2C9 inh = blockers of cytochrome P450 2C9 activity – biochemical, luminescence, ADME assay, primary screen; inhibition, % at 5 µM; CYP2C9 Supersomes, luciferin-H conversion; actives 20% (n = 96,000); P11712;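 active means blocking of liver enzyme CYP2C9 beyond about 50% at 5 µM, limit read from the data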
# Target sequence (P11712 whole entry, looked up): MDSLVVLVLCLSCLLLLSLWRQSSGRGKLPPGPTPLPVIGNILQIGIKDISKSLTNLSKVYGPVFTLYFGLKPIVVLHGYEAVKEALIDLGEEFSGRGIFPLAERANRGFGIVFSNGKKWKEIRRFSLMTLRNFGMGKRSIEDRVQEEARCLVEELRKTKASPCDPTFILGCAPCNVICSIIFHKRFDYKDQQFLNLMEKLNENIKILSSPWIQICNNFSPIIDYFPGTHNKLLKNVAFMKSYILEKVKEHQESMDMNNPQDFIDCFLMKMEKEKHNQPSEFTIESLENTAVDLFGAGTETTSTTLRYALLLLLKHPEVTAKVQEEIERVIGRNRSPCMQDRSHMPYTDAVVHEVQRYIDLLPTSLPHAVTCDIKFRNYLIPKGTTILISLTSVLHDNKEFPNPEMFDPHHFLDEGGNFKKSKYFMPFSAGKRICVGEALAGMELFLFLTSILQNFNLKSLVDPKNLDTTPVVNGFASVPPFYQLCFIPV
# PostGolgi yeast = phenotypic screen on post-Golgi transport, primary screen. actives 0.9% (n = 98,000). inhibition, % at 10 µM. post-Golgi transport phenotypic cell assay;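 further: yeast cells grown in 1536-well plates; yeast grown about 18 h at 30C before absorbance read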
# CYP2C19 inh = blockers of cytochrome P450 2C19 activity – biochemical, luminescence, ADME assay, primary screen | actives 21% (n = 96,000) | P33261 | CYP2C19 Supersomes, luciferin-H EGE luminescence, 30 min | inhibition, % at 5 µM;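 active means CYP2C19 inhibition above a set limit at 5 µM in the primary screen, cut at about 50% in these data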;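 further: plate controls were negative control wells for no effect and 2.5 mM tranylcypromine positive control for full effect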
# CYP2C9 activ = human CYP2C9 activators, primary screen, biochemical, luminescence. recombinant CYP2C9, luciferin-H conversion; active compounds read high; factor 1 = untreated enzyme, 0 = blocked. actives 1.4% (n = 96,000). activation factor at 5 µM. AID 1024, 2008. Cytochrome P450 2C9 (Homo sapiens), P11712;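 active means activation factor of 2 or more for CYP2C9 at a 5 µM dose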;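 further: 0 = sulfaphenazole-blocked wells and 1 = vehicle-only wells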
# Starred values were filed as active, the others as inactive; / = no result given. Unless noted, no stated cut-off is given here; in the data, active means inhibition above about 30%; inactive means the rest.
SMILES,PostGolgi ctrl,CYP2C19 activ,CYP2C9 inh,PostGolgi yeast,CYP2C19 inh,CYP2C9 activ
COc1cc(C(=O)NCCN2CCOCC2)cc(OC)c1OC,5,1.1,-10,2,-9,1.1
Cc1oc(C)c2c(=O)ccc3c(c12)OC(N)=C(C#N)C3c1ccccc1 (stereo unspecified),22,0.6,48,17,39,0.5
CC(C)CCn1c(SCc2ccc(Cl)cc2)nc2c1c(=O)[nH]c(=O)n2C,19,0.5,79*,15,51*,0.2
CC(=O)Oc1ccc2ccccc2c1C(NC(=O)Cc1ccccc1)c1ccccc1 (stereo unspecified),22,0.4,67*,-5,61*,0.3
CCOc1cnc(-c2ccc(OC)cc2)o1,13,0.9,11,31*,10,0.9
CCOC(=O)c1ccc(NC(=O)CC2C(=O)N(c3ccccc3)C(=O)N2CCCOC)cc1 (stereo unspecified),5,0.1,79*,4,92*,0.2
O=C(c1ccco1)n1nc(-c2ccco2)nc1SCc1ccccc1,11,0.7,18,0,35,0.8
O=C(c1cc(-c2ccco2)on1)N1CCCc2ccccc21,9,0.8,-155,0,20,2.5*
CCN(CC)S(=O)(=O)c1cccc(-c2nnc(SCC(=O)NC3CCCCCCC3)n2N)c1,-2,0.5,79*,5,52*,0.2
COc1ccc(-c2c[n+]3c4n2CCCCC4=C(c2ccc(Br)cc2)C3)cc1,8,0.9,-8,-4,12,1.1
CCCC(C)C(=O)Nc1ccc(Cl)cn1 (stereo unspecified),1,0.5,14,-8,53*,0.9
c1cncc(Oc2cccc(Oc3cccnc3)c2)c1,7,/,/,0,/,/
CCOC(=O)c1c(C)[nH]c(C(=O)CSc2nnnn2-c2ccccc2)c1C,4,0.9,-8,-4,10,1.1
CCC(=O)Nc1ccc2c(c1)nc(CN1CCN(C(C)=O)CC1)n2C,4,1,-9,9,3,1.1
O=C(c1noc2c1CCc1ccccc1-2)N1CCOCC1,0,0.9,-216,13,12,3.2*
Cc1cccc(NC(=O)C2c3ccccc3C(=O)N3CCc4ccccc4C23)n1 (stereo unspecified),3,0.7,41,-3,28,0.6
Cc1ccc(S(=O)(=O)c2nc(-c3ccccc3)oc2NCc2cccnc2)cc1,6,0.2,73*,-13,77*,0.3
Cc1ccc2cc(CN(Cc3nnnn3C3CCCC3)C3CCCCC3)c(=O)[nH]c2c1C,3,1,-9,4,1,1.1
O=C(CCCCCNc1nc(=S)[nH]c2ccccc12)N1CCN(c2ccccn2)CC1,0,0.4,62*,-4,57*,0.4
COc1ccc(-c2oc3ncnc(NCCCN4CCOCC4)c3c2-c2ccc(OC)cc2)cc1,19,0.8,94*,-2,24,0.1
COC(=O)c1cc(Cc2ccc(N)c(C(=O)OC)c2)ccc1N,22,0.7,28,-2,32,0.7
COc1ccc(C(=O)c2sc(Nc3ccccc3)c(C(=O)Nc3ccc(OC)c(OC)c3)c2N)cc1,18,0.9,19,3,10,0.8
Cc1cccc(-c2nc(CSCC(=O)NCc3cccs3)c(C)o2)c1,14,0.7,26,-7,31,0.7
O=C(COc1ccc([N+](=O)[O-])cc1)NN=C1CCCC1,6,0.8,10,0,18,0.9
CC(=O)c1cccc(NC(=O)C(OC(=O)/C=C/c2ccc3c(c2)OCO3)c2ccccc2)c1 (stereo unspecified),-2,0.2,95*,-7,76*,0.1
SMILES,PostGolgi ctrl,CYP2C19 activ,CYP2C9 inh,PostGolgi yeast,CYP2C19 inh,CYP2C9 activ
Brc1cccc(-c2nnc(SCc3ccon3)n2-c2ccccc2)c1,25,0.5,44,11,50*,0.6
Cc1ccc(/C=N\NC(=O)c2csnn2)cc1,4,0.6,-3,-11,36,1
COC(=O)c1ccc(NC(=S)Nc2ccc3ccccc3c2)cc1,-19,1,2,-15,0,1
CCCC1C(C#N)=C(N)Oc2cc(C)n(C)c(=O)c21 (stereo unspecified),4,1,-13,26,-4,1.1
COc1cc(/C=N/n2cnnc2)ccc1OC(=O)c1ccncc1,9,0.7,33,5,30,0.7
COc1ccc(Cc2nn3c(-c4ccccc4Br)nnc3s2)cc1,45*,0.1,26,1,90*,0.7
CC(=O)Nc1cccc(N(C)S(C)(=O)=O)c1,2,1.1,20,-2,-13,0.8
CC1Cc2ccccc2N1C(=O)CSc1nnnn1C(C)C (stereo unspecified),-1,0.6,52*,-4,40,0.5
CC(C)(C)n1nc2c(c1NC(=O)COc1ccc(Cl)cc1)CSC2,-3,0.3,86*,-4,67*,0.1
CC1CCN(CCCNC(=O)c2cn(C)c3ccc(S(=O)(=O)N4CCCC4)cc3c2=O)CC1,15,0.9,7,-6,10,0.9
O=S(=O)(c1ccc(Cl)cc1)n1ccc(-c2cccc(OCc3c(F)cccc3Cl)c2)n1,1,0.8,60*,2,23,0.4
O=C(COc1ccccc1Cl)N1CCN(c2ccc([N+](=O)[O-])c(N3CCCCC3)c2)CC1,24,0.4,84*,13,59*,0.2
CCc1nc(SCC(=O)N2CCCc3ccccc32)c2oc3ccccc3c2n1,37*,0.6,74*,11,39,0.3
Cc1cc(C)c2c(N)c(-c3nc4ccccc4[nH]3)sc2n1,-2,0.5,57*,11,52*,0.4
Cc1sc2nc(SCC(=O)c3cc(C)n(CC4CCCO4)c3C)n(C(C)C)c(=O)c2c1C (stereo unspecified),30*,0.2,88*,-4,82*,0.1
CCCC(=O)Nc1nc2c(c(=O)[nH]1)CCCC2,15,1,-1,-2,3,1
COc1ccc(C(=O)NCc2nnc(SCC(=O)N3CCCCC3)o2)cc1OC,8,0.7,22,-4,33,0.8
CC1CN(CCc2ccccc2)c2nc3c(c(=O)[nH]c(=O)n3C)n2C1 (stereo unspecified),7,0.3,57*,19,74*,0.4
